Screens (PubChem)
Shown are actives, neighbours in structure and some others; about 2.4% of the full set was active somewhere.
Tb PGK inh: blocks T. brucei phosphoglycerate kinase; PGK/GAPDH coupled, Kinase-Glo luminescence, 60 min; Potency, µM (titrated, usually from 57.5 µM), for inactives: top-dose activity change, negative = inhibition, usual class: inhibitors; actives 0.043% (n = 380,000); AID 602233; note: % is set by controls: 0 for no effect and ±100 for the full control effect; nearly all actives have a fitted effect of over 60% in size
Target sequence (P07378 whole entry, looked up): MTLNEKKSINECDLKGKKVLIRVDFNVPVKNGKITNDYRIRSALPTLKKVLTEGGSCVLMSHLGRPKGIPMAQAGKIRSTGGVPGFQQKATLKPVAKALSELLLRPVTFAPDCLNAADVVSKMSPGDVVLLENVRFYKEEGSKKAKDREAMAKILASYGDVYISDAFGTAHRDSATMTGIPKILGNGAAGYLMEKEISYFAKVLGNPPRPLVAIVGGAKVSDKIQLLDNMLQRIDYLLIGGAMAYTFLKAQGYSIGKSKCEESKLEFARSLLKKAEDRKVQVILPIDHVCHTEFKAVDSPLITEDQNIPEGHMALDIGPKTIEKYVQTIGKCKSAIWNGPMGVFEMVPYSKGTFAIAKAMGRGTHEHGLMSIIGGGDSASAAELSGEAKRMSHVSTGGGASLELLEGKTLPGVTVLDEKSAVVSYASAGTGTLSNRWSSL
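Luminescent ATP detection (Kinase-Glo Plus) follows a 60-minute room-temperature incubation, with wells lacking PGK as controls. Buffer: 100 mM TEA (pH 7.6), 5 mM MgCl2, 0.01% Tween-20. Coupling enzyme GAPDH (100 nM final) supplies unstable 1,3-BPG in-well.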
Tb PFK inh: T. brucei PFK enzyme inhibition; AID 485367; T. brucei PFK, ADP-Glo luminescence; actives 0.17% (n = 330,000); O15648; Potency, µM (doses to about 57.5 µM), for the others: at the top dose activity, negative = inhibition, most hits filed as inhibitors;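 note: 0% = uninhibited 1x PFK enzyme wells and -100% = no-enzyme wells; nearly all actives have a fitted effect of over 60% in size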
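Activity is normalized to no-enzyme wells (full inhibition) and 1.25 nM enzyme wells (no inhibition). Reaction: 0.5 mM F6P, 0.1 mM ATP, 45 min RT, ADP-Glo luminescence; concentration-response curves fitted and classed by quality.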
Rango dissoc inh: inhibitors of RanGTP-induced Rango-importin beta complex dissociation. O95149+P62826. Biochemical FRET Rango-importin beta, RanGTP-induced dissociation. Potency, µM (series often up to 46.1 µM), inactives show at the highest dose activity change, negative = inhibition. actives 0.071% (n = 340,000). AID 540253; calls by dose curve; note: % of control where 0% means no effect; nearly all actives have a fitted effect of over 45% in size
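Rango (0.1 uM)–importin beta (0.25 uM) complex; RanGTP-RCC1 trigger; 45 min RT; CFP/YFP FRET read.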
Rango-impB inh: inhibitors of Rango-importin beta complex formation | Q14974 | Rango CFP/YFP FRET sensor + importin beta, 45 min | Potency, µM (top dose mostly 92.2 µM), inactives show at the highest dose inhibition of complex formation | actives 0.031% (n = 340,000); calls by dose curve;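 note: 0% = DMSO wells and 100% = buffer wells lacking importin beta; nearly all actives have a fitted effect of over 15% in size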
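Inhibition scored from the CFP 486 nm/YFP 530 nm FRET ratio 45 min after adding 0.125 microM importin beta to 50 nM Rango biosensor preincubated 5 min with compound (room temperature, PBS with DTT, Tween-20, BSA). No-importin wells as positive control.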
ELG1 DNA repair: blocks ELG1-dependent DNA repair in HEK293T cells. HEK293T ELG1-luciferase reporter, luminescence, 16 h; DNA damage induced by 5-fluorouridine. Potency, µM (doses to about 46.1 µM), for inactives: at the highest dose activity change, negative = inhibition, actives largely listed as inhibitors. actives 2.3% (n = 330,000); note: % is set by controls: 0 for no effect and ±100 for the full control effect; nearly all actives have a fitted effect of over 55% in size
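In this reporter screen, reduction of luminescence relative to DMSO vehicle indicated activity. Compounds and 5-fluorouridine were added together to 2,000 cells per well, incubated for 16 hr at 37 °C, then developed with ONE-Glo.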
PKM2 activator: activators of human pyruvate kinase M2; P14618; purified PKM2, Kinase-Glo ATP luminescence, activation; response scale: 0% is enzyme alone, no compound; Potency, µM (highest dose often 57.5 µM), inactives show at the top dose activation, most hits filed as activators; actives 0.34% (n = 260,000); note: % is set by controls: 0 for no effect and ±100 for the full control effect; nearly all actives have a fitted effect of over 55% in size
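ATP formation by purified human PK-M2, quantified via coupled luciferase luminescence after 1 h at room temperature with 0.1 mM ADP and 0.5 mM PEP final.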
The depositor's hits bear a star. Unless noted, calls come from the whole dose curve; as a rule, active = well fitted curve in the direction sought with a large enough effect; inconclusive = small, poorly fitted or top-dose-only effect, or another doubt; inactive = no such curve, though single readings can be large; an effect the other way counts as inactive or inconclusive. Potency is the fitted concentration of half-maximal effect.

What do the screens show for `COC(=O)c1ccc2nc(Nc3nc4ccc(F)cc4s3)sc2c1`?
Tb PGK inh: inactive; Tb PFK inh: 5%; Rango dissoc inh: 13µM*; Rango-impB inh: inconclusive; ELG1 DNA repair: inconclusive; PKM2 activator: -2%

How did Nc1ccc(Cc2ccc(N)c(O)c2)cc1O do in these assays?
Tb PGK inh: -11%; Tb PFK inh: -3%; Rango dissoc inh: -20%; Rango-impB inh: -1%; ELG1 DNA repair: 9.2µM*; PKM2 activator: 1%

What do the screens show for `Cc1cc(OCc2nc3ccccc3s2)ccc1N`?
Tb PGK inh: -3%; Tb PFK inh: 2%; Rango dissoc inh: 20%; Rango-impB inh: -2%; ELG1 DNA repair: inconclusive; PKM2 activator: -2%

What do the screens show for `CCOc1ccccc1NC(=O)C(NCC1(N2CCCCC2)CCCCC1)c1ccccc1` (stereo not drawn)?
Tb PGK inh: inactive; Tb PFK inh: 1%; Rango dissoc inh: 2%; Rango-impB inh: -1%; ELG1 DNA repair: inconclusive; PKM2 activator: -13%

What do the screens show for `C#Cc1ccc(CN2CCC(Oc3cc(C(=O)NC4CC4)ccc3OC)CC2)cc1`?
Tb PGK inh: -10%; Tb PFK inh: -2%; Rango dissoc inh: -17%; Rango-impB inh: -2%; ELG1 DNA repair: inconclusive; PKM2 activator: -1%

How did N#Cc1cc([N+](=O)[O-])ccc1NC(=O)COC(=O)C1CC2CCCC(C1)C2=O (stereo not drawn) do in these assays?
Tb PGK inh: 7%; Tb PFK inh: -12%; Rango dissoc inh: -7%; Rango-impB inh: 3%; ELG1 DNA repair: 9.2µM*

Results for CCCCNC(=O)c1cn(-c2ccc(OCC)cc2)c(=O)c2cc(OC)c(OC)cc12 ?
Tb PGK inh: -7%; Tb PFK inh: -2%; Rango dissoc inh: -8%; Rango-impB inh: 1%; ELG1 DNA repair: 23µM*; PKM2 activator: -5%

What do the screens show for `Cc1ccc(S(=O)(=O)N2CCN(C(=O)c3cc4c(C)nn(-c5ccccc5)c4s3)CC2)cc1`?
Tb PGK inh: -2%; Tb PFK inh: -4%; Rango dissoc inh: -1%; Rango-impB inh: -4%; ELG1 DNA repair: 10µM*; PKM2 activator: -4%

What do the screens show for `COc1ccccc1N1CCN(C(=O)CSc2nc3ccccc3nc2Cc2ccc(C)cc2)CC1`?
Tb PGK inh: inactive

How did O=S(=O)(c1ccccc1)N1CCN(c2cc(-c3ccccc3)nc3ncnn23)CC1 do in these assays?
Tb PGK inh: -5%; Tb PFK inh: 8%; Rango dissoc inh: 0%; Rango-impB inh: 8%; ELG1 DNA repair: inconclusive; PKM2 activator: 1%

Results for O=S(=O)(c1cccc(Br)c1)N1CCN(S(=O)(=O)c2ccc3c(c2)OCCO3)CC1 ?
Tb PGK inh: 0%; Tb PFK inh: 6%; Rango dissoc inh: -4%; Rango-impB inh: -1%; ELG1 DNA repair: 10%

What do the screens show for `Cc1cccc(N2CCN(C(=O)c3cccc(N4CCCC4=O)c3)CC2)c1C`?
Tb PGK inh: inactive; Tb PFK inh: 3%; Rango dissoc inh: 11%; Rango-impB inh: inconclusive; ELG1 DNA repair: inconclusive

What do the screens show for `COC(=O)c1ccc(-c2sc3nc(N4CCOCC4)c4c(c3c2N)CC(C)(C)OC4)o1`?
Tb PGK inh: 3%; Tb PFK inh: -13%; Rango dissoc inh: inconclusive; Rango-impB inh: inconclusive; ELG1 DNA repair: 5.2µM*; PKM2 activator: -1%

Results for Fc1ccc(C[n+]2csc3ccccc32)cc1 ?
Tb PGK inh: 9%; Tb PFK inh: -6%; Rango dissoc inh: -4%; Rango-impB inh: -3%; ELG1 DNA repair: 5%; PKM2 activator: 21%

How did Cc1ccc(C(=O)Nc2ccccc2[N+](=O)[O-])cc1S(=O)(=O)N1CCOCC1 do in these assays?
Tb PGK inh: -1%; Tb PFK inh: 12%; Rango dissoc inh: -2%; Rango-impB inh: 0%; ELG1 DNA repair: -2%; PKM2 activator: 5%
